PubChem BioAssay
For some assays here: Potency and affinity values are given separately. The source made the active and inactive calls. Unless noted, how the calls were made is not given here.

What was measured:
[1] = antimalarial activity against Dd2 strain (AID 2302;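 active means growth inhibition above 50% at the single 2 µM test dose, taken to imply half-maximal potency below 2 µM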;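 further: 0% = DMSO untreated growth and 100% = chloroquine plus artemisinin killed control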); conditions: P. falciparum Dd2 in RBCs, LDH growth readout, 72 h; at 2 µM; active compounds read high
[2] = human hepatoma cell viability loss – ATP luminescence, cytotoxicity control for P. falciparum antimalarial project, primary screen (AID 2303;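 active means inhibition above 50%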;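 further: 0% = DMSO wells and 100% = digitonin-killed cells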); conditions: HepG2 viability, 24-48 h, at 10 µM, active compounds read high
[3] = target: L-lactate dehydrogenase (Plasmodium falciparum (isolate CDC / Honduras)) (UniProt Q27743); assay: PfLDH activity inhibition – cell lysate, 3D7 strain, counter-screen for P. falciparum growth inhibition project (AID 2304);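 further: 0% = vehicle and 100% = reference inhibitor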; conditions: P. falciparum 3D7 crude extract, LDH APAD/NBT absorbance; at 2 µM; active compounds read high
[4] = inhibition of 3D7 malaria parasite growth – strain 3D7 (AID 2306);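 further: 0% = DMSO wells and 100% = chloroquine plus artemisinin control wells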; conditions: P. falciparum 3D7 erythrocytic growth, LDH absorbance, 72 h; at 2 µM; active compounds read high
[5] = target: Calcium-dependent protein kinase 1 (Plasmodium falciparum (isolate 3D7)) (UniProt P62344); assay: PfCDPK1 kinase inhibitors, biochemical, TCAMS library (AID 1159585; cut-off not given, nearly all actives have IC50 up to about 0.98 µM;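 further: inhibitors leave more ATP so luminescence rises with inhibition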); conditions: recombinant PfCDPK1, Kinase-Glo ATP depletion luminescence
[6] = target: Plasmodium falciparum protein kinase 6 (PK6, PF3D7_1337100) (UniProt Q8IDW1); assay: PfPK6 kinase inhibitors, biochemical, TCAMS library (AID 1159586); conditions: recombinant PfPK6, Kinase-Glo ATP depletion luminescence
[7] = target: Protein kinase 7 (PK7), Plasmodium falciparum 3D7 (PF3D7_0213400) (UniProt Q7YTF7); assay: inhibition of Plasmodium PK7 catalytic activity – biochemical, TCAMS antimalarial set, Kinase-Glo luminescence (AID 1159587); conditions: recombinant PfPK7, Kinase-Glo ATP depletion luminescence
[8] = target: Calcium-dependent protein kinase 4 (Plasmodium falciparum (isolate 3D7)) (UniProt Q8IBS5); assay: PfCDPK4 kinase inhibitors, biochemical, TCAMS library (AID 1159588; cut-off not given, nearly all actives have IC50 up to about 0.91 µM); conditions: recombinant PfCDPK4, Kinase-Glo ATP depletion luminescence
Chain of Calcium-dependent protein kinase 4 (Plasmodium falciparum (isolate 3D7)) (Q8IBS5 whole entry, looked up): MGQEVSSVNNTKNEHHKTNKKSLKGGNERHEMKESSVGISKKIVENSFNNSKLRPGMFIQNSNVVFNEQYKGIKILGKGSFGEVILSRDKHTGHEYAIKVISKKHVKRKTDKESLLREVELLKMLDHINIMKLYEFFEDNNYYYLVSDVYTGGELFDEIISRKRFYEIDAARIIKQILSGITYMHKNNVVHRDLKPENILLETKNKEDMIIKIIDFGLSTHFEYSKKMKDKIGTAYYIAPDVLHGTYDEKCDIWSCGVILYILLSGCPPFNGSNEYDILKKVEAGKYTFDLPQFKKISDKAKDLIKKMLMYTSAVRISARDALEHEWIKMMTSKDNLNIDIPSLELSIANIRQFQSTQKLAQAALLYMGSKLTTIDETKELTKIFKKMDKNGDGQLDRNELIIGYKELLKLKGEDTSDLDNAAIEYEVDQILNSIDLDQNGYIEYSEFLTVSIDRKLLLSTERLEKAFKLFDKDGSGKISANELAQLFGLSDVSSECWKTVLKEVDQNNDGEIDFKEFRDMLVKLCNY

Chain of Calcium-dependent protein kinase 1 (Plasmodium falciparum (isolate 3D7)) (P62344 whole entry, looked up): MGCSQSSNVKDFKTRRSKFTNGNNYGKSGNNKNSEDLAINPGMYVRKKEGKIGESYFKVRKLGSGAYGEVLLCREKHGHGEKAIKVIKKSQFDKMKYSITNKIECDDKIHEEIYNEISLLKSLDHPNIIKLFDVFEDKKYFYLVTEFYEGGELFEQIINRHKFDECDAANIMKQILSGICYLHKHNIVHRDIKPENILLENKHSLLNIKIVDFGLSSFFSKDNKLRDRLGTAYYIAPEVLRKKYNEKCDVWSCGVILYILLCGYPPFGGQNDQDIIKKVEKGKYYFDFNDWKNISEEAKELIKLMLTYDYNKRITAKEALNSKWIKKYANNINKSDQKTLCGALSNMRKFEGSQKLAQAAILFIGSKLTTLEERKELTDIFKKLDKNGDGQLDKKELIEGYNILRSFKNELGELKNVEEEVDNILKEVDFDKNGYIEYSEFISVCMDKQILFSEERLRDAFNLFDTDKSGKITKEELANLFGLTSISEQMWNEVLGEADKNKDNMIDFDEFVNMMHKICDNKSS
Chain of L-lactate dehydrogenase (Plasmodium falciparum (isolate CDC / Honduras)) (Q27743 whole entry, looked up): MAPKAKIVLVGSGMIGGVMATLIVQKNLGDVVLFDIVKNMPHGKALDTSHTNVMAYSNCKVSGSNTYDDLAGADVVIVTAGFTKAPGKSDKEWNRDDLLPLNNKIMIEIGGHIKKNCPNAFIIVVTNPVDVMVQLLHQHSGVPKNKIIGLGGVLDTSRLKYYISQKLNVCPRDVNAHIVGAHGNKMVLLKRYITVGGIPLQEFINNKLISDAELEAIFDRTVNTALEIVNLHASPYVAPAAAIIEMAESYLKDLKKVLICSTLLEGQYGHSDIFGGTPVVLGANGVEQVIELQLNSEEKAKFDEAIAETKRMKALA
Chain of Plasmodium falciparum protein kinase 6 (PK6, PF3D7_1337100) (Q8IDW1 1-305): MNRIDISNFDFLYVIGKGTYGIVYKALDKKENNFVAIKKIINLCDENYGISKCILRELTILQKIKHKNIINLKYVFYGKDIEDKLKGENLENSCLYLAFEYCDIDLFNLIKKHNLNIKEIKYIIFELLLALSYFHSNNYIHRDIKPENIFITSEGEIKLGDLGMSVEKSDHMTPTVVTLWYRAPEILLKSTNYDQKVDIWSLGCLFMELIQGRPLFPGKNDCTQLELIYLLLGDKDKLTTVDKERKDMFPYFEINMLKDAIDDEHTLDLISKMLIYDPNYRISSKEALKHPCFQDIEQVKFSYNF
Chain of Protein kinase 7 (PK7), Plasmodium falciparum 3D7 (PF3D7_0213400) (Q7YTF7 1-343): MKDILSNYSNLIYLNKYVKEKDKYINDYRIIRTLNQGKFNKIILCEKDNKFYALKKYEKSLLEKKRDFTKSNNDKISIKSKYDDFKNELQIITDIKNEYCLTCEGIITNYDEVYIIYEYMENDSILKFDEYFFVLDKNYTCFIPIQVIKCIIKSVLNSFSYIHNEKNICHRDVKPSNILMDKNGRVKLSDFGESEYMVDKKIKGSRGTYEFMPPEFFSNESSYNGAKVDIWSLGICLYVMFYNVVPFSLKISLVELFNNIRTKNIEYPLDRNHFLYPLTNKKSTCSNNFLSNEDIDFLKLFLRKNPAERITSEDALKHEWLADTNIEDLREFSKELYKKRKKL

C[C@H](NC(=O)c1cc(-c2ccc(C(C)(C)C)cc2)no1)C(=O)O (tested in a mixture with another compound)
inactive: inhibition [2] 31% | inhibition [3] -4% | outcome [5] | outcome [6] | outcome [7] | outcome [8]
active: growth inhibition [1] 97% | growth inhibition [4] 91%

Cc1onc(-c2ccccc2)c1-c1nc(NCCC(c2ccccc2)c2ccccc2)no1
inactive: inhibition [2] -4% | inhibition [3] -7% | outcome [5] | outcome [6] | outcome [7] | outcome [8]
active: growth inhibition [1] 78% | growth inhibition [4] 100%

Cc1ccc(NC(=O)c2c(C)noc2-c2snnc2C)cc1
active: growth inhibition [1] 71% | growth inhibition [4] 92%
inactive: inhibition [2] 1% | inhibition [3] 3% | outcome [5] | outcome [6] | outcome [7] | outcome [8]

COc1ccc2ccccc2c1CNCC1CCN(CC2CCCCC2)CC1
inactive: growth inhibition [1] 27% | inhibition [2] 23% | inhibition [3] -3% | outcome [5] | outcome [6] | outcome [7] | outcome [8]
active: growth inhibition [4] 98%

Cc1cc(-c2c[nH]c3ncc(-c4cccc5ncccc45)cc23)ccc1C(=O)O
active: growth inhibition [1] 77% | growth inhibition [4] 99%
inactive: inhibition [2] 31% | inhibition [3] -7% | outcome [5] | outcome [6] | outcome [7] | outcome [8]

Cc1cc(Oc2ccc(-n3ccnc3)cc2)nc(N2CCN(CCCN3CCCC3)CC2)n1
active: growth inhibition [4] 90%
inactive: growth inhibition [1] 7% | inhibition [2] 5% | inhibition [3] 0% | outcome [5] | outcome [6] | outcome [7] | outcome [8]

CO/C(=C\C=C\c1cc2cc(Cl)c(Cl)cc2[nH]1)C(=O)NC1C[C@H]2CC[C@@H](C1)N2C (stereo partly specified)
active: growth inhibition [4] 88%
inactive: growth inhibition [1] 23% | inhibition [2] 46% | inhibition [3] -4% | outcome [5] | outcome [6] | outcome [7] | outcome [8]

CCn1c(-c2nonc2N)nc2c(Cl)ncc(O[C@H](CCN)c3ccccc3F)c21
inactive: inhibition [2] 15% | inhibition [3] -2% | outcome [5] | outcome [6] | outcome [7] | outcome [8]
active: growth inhibition [1] 88% | growth inhibition [4] 96%

O=C(CSc1n[nH]c(-c2ccccc2Br)n1)c1c[nH]c2ccccc12
active: growth inhibition [1] 95% | growth inhibition [4] 100%
inactive: inhibition [2] 7% | inhibition [3] -6% | outcome [5] | outcome [6] | outcome [7] | outcome [8]

O=C(c1ccc(OCCn2ccnc2)cc1)N1CCC(c2ccc(Br)cc2)C1 (stereo unspecified)
active: growth inhibition [1] 99% | growth inhibition [4] 100%
inactive: inhibition [2] 49% | inhibition [3] -3% | outcome [5] | outcome [6] | outcome [7] | outcome [8]

O=C(Nc1cccc(C(F)(F)F)c1)Nc1nc2ccc([N+](=O)[O-])cc2s1
active: growth inhibition [1] 76% | inhibition [2] 81% | growth inhibition [4] 102%
inactive: inhibition [3] 0% | outcome [5] | outcome [6] | outcome [7] | outcome [8]

COc1cc(OC)cc(C(=O)Nc2ccc(Nc3nc(C)cc(N(C)C)n3)cc2)c1
active: growth inhibition [1] 90% | growth inhibition [4] 100%
inactive: inhibition [2] 11% | inhibition [3] 1% | outcome [5] | outcome [6] | outcome [7] | outcome [8]

C=CCO[C@@H]1O[C@H](COC(c2ccccc2)(c2ccccc2)c2ccccc2)[C@@H](OC(C)=O)[C@H](OC(C)=O)[C@H]1NC(C)=O
active: growth inhibition [1] 66% | growth inhibition [4] 93%
inactive: inhibition [2] -1% | inhibition [3] -1% | outcome [5] | outcome [6] | outcome [7] | outcome [8]

CCCN1CCC(NCc2cn(C)nc2-c2ccc(Oc3ccccc3)cc2)CC1
active: growth inhibition [4] 88%
inactive: growth inhibition [1] 44% | inhibition [2] 34% | inhibition [3] -3% | outcome [5] | outcome [6] | outcome [7] | outcome [8]

Cc1ccc(CN2CCN(c3cc4c(cc3Cl)CCN4C(=O)Cc3ccc(Cl)c(NC(=O)Nc4cccc(C#N)c4)c3)CC2)cc1
inactive: growth inhibition [1] 29% | inhibition [2] 3% | inhibition [3] 1% | outcome [5] | outcome [6] | outcome [7] | outcome [8]
active: growth inhibition [4] 92%

Cc1ccc2[nH]c3c(NCCN(C)C)ncnc3c2c1
active: growth inhibition [4] 99%
inactive: growth inhibition [1] 5% | inhibition [2] 9% | inhibition [3] 0% | outcome [5] | outcome [6] | outcome [7] | outcome [8]

CC1(C)Cc2c([nH]c3ccccc23)C(CCCCCCCCC2=NC(C)(C)Cc3c2[nH]c2ccccc32)=N1
active: growth inhibition [1] 88% | inhibition [2] 100% | growth inhibition [4] 99%
inactive: inhibition [3] -1% | outcome [5] | outcome [6] | outcome [7] | outcome [8]

COc1ccc(C2C(C(=O)Nc3cc(OC)c(OC)c(OC)c3)c3cc(OC)c(OC)cc3C(=O)N2C)cc1 (stereo unspecified)
active: growth inhibition [1] 100% | growth inhibition [4] 98%
inactive: inhibition [2] 9% | inhibition [3] 2% | outcome [5] | outcome [6] | outcome [7] | outcome [8]

Cc1ccc(F)c(CN2CCC(N3CC(c4ccccc4)(c4ccccc4)OC3=O)CC2)c1Cl
inactive: inhibition [2] 11% | inhibition [3] -4% | outcome [5] | outcome [6] | outcome [7] | outcome [8]
active: growth inhibition [1] 89% | growth inhibition [4] 95%

O=C(Nc1cccc(C(F)(F)F)c1)c1cccc2[nH]c(C(F)(F)F)nc12
active: growth inhibition [1] 98% | inhibition [2] 81% | growth inhibition [4] 100%
inactive: inhibition [3] -7% | outcome [5] | outcome [6] | outcome [7] | outcome [8]

CN(C)CCOc1cc(NC(=O)Nc2cccc([N+](=O)[O-])c2)ccc1I
active: growth inhibition [1] 51% | growth inhibition [4] 102%
inactive: inhibition [2] 8% | inhibition [3] 6% | outcome [5] | outcome [6] | outcome [7] | outcome [8]

COc1cc(NC(=O)N2CCc3cc(OC)c(OCCN4CCCCC4)cc32)cc(C(F)(F)F)c1
inactive: growth inhibition [1] 10% | inhibition [2] 9% | inhibition [3] -3% | outcome [5] | outcome [6] | outcome [7] | outcome [8]
active: growth inhibition [4] 93%

C=CCn1cc(C2CCN(CCCCNC(=O)c3sc(-c4ccc(C(F)(F)F)cc4)nc3CO)CC2)c2cc(OC)ccc21
active: growth inhibition [4] 91%
inactive: growth inhibition [1] 4% | inhibition [2] 40% | inhibition [3] 4% | outcome [5] | outcome [6] | outcome [7] | outcome [8]

CCOc1cc(C(=O)NCc2cccc(C(F)(F)F)c2)ccc1-c1nc2ccc(Cl)cc2[nH]1
active: growth inhibition [4] 88%
inactive: growth inhibition [1] 31% | inhibition [2] 7% | inhibition [3] -6% | outcome [5] | outcome [6] | outcome [7] | outcome [8]

COc1ccc(-c2ccc(NC(=O)c3cccs3)cc2)cc1CN1CCCN(C)CC1
active: growth inhibition [4] 100%
inactive: growth inhibition [1] 30% | inhibition [2] 31% | inhibition [3] 4% | outcome [5] | outcome [6] | outcome [7] | outcome [8]

COc1ccc2c(NN=Cc3ccccc3[N+](=O)[O-])ccnc2c1
active: growth inhibition [1] 97% | inhibition [2] 98% | growth inhibition [4] 102%
inactive: inhibition [3] -3% | outcome [5] | outcome [6] | outcome [7] | outcome [8]

CCOc1ccccc1CNc1nccc(NCc2ccccc2OC)n1
inactive: inhibition [3] -2% | outcome [5] | outcome [6] | outcome [7] | outcome [8]
active: growth inhibition [1] 66% | inhibition [2] 50% | growth inhibition [4] 87%

Cc1cccc(C(O)CNc2ccnc(Nc3cccc(-c4csc(C)n4)c3)n2)c1 (stereo unspecified)
active: growth inhibition [1] 88% | growth inhibition [4] 99%
inactive: inhibition [2] 29% | inhibition [3] 2% | outcome [5] | outcome [6] | outcome [7] | outcome [8]

CC(C)NCc1ccc(-c2cccc(-c3nc4ccc(F)cc4[nH]3)c2)cc1
active: growth inhibition [1] 96% | growth inhibition [4] 101%
inactive: inhibition [2] 14% | inhibition [3] -4% | outcome [5] | outcome [6] | outcome [7] | outcome [8]

CN1CCCN(Cc2cccc(-c3ccc(NS(=O)(=O)c4cccc5cccnc45)cc3)c2)CC1
inactive: inhibition [2] 44% | inhibition [3] 2% | outcome [5] | outcome [6] | outcome [7] | outcome [8]
active: growth inhibition [1] 87% | growth inhibition [4] 100%

Cc1ccc(Cn2ncc(N3CCCNCC3)c(Cl)c2=O)cc1NC(=O)Nc1ccc(-c2ccccc2)cc1
active: inhibition [2] 55% | growth inhibition [4] 101%
inactive: growth inhibition [1] 38% | inhibition [3] 1% | outcome [5] | outcome [6] | outcome [7] | outcome [8]

Cc1c(Cn2nc(Cl)c(N3CCNCC3)cc2=O)cccc1NC(=O)Nc1ccc(-c2ccccc2)cc1
inactive: growth inhibition [1] 29% | inhibition [3] 2% | outcome [5] | outcome [6] | outcome [7] | outcome [8]
active: inhibition [2] 96% | growth inhibition [4] 80%

COc1cc2nc(NCCc3ccccc3)nc(NC(C)c3ccccc3)c2cc1OC (stereo unspecified)
inactive: inhibition [2] 9% | inhibition [3] 1% | outcome [5] | outcome [6] | outcome [7] | outcome [8]
active: growth inhibition [1] 100% | growth inhibition [4] 99%

CN(CCN)Cc1ccc(-c2ccc(-c3nc4ccc(C(F)(F)F)cc4[nH]3)s2)cc1
active: growth inhibition [1] 98% | growth inhibition [4] 98%
inactive: inhibition [2] 37% | inhibition [3] 2% | outcome [5] | outcome [6] | outcome [7] | outcome [8]

COc1ccc2ccccc2c1C=NNc1ccnc2cc(Cl)ccc12
active: growth inhibition [1] 94% | growth inhibition [4] 100%
inactive: inhibition [2] 20% | inhibition [3] -5% | outcome [5] | outcome [6] | outcome [7] | outcome [8]

COc1ccc(CCn2c(=N)c(C(=O)NCc3ccccc3)cc3c(=O)n4ccccc4nc32)cc1
active: growth inhibition [4] 100%
inactive: growth inhibition [1] 18% | inhibition [2] 14% | inhibition [3] -1% | outcome [5] | outcome [6] | outcome [7] | outcome [8]

COc1ccc2c(=O)c3ccc(OC)cc3[nH]c2c1
active: growth inhibition [1] 75% | growth inhibition [4] 93%
inactive: inhibition [2] 12% | inhibition [3] 1% | outcome [5] | outcome [6] | outcome [7] | outcome [8]
